A word on the viability: it is a read-out of living cells in per cent, often relative to untreated cells. For orientation: AC50 means the concentration giving half of the maximal activity seen. Usually IC50 stands for the concentration that gives 50% inhibition.

SMILES strings stand for the structures. Inconclusive results are not listed. Active and inactive are the calls of the source. Unless noted, no cut-off is given here; in the data, nearly all actives have AC50 up to about 26 µM. Bridge positions count the residues as written; N and C are the ends. Square brackets hold non-standard residues; d marks the D form. Peptide text beside a SMILES is read from it. * marks the point of attachment. X2 = CCC(C)C(N)C1=NC(C(=O)*)CS1; dOrn = NCCC[C@@H](N)C(=O)O

Test [1] can be described thus: growth inhibition of DIPG glioma cells, dose response, cell-based, SU-DIPG-XIII, MIPE5.0, CellTiter-Glo, qHTS (AID 1347064; cut-off not given, nearly all actives have AC50 up to about 23 µM;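 for AC50: cells exposed to compound for 48 hours before the viability read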). Particulars: SU-DIPG-XIII viability, CellTiter-Glo ATP luminescence. On the technique in general: Cellular ATP, detected with luciferase, serves as a proxy for viable cell number.
Test [2] in a line: viability loss in pontine glioma line – cell-based, SU-DIPG-XXV, MIPE5.0, CellTiter-Glo, qHTS, dose response (AID 1347065).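 Note: cells exposed to compound for 48 hours before ATP readout.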 Particulars: CellTiter-Glo ATP luminescence.
The nature of test [3]: SU-DIPG-XXV glioma cell viability, MIPE5.0 library, qHTS (AID 1347068; cut-off not given, nearly all actives have IC50 up to about 30 µM;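 for IC50: cells exposed to compound for 48 hours before viability readout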). A general note: Quantitative high-throughput screening tests each substance at several concentrations.
The nature of test [4]: hESC survival regulators, cell-based (AID 493140; call rule not given here;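 note: cells exposed to compounds for four days before counting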). The following applies: human embryonic stem cell survival screen; stronger effect = higher value.
Test [5] is described as follows: liver-stage malaria parasite growth inhibition, primary screen, cell-based, HepG2, luciferase luminescence, HepG2 viability (AID 624349; in the data active = parasite load remaining mostly below about 12%, no sharp cut-off; inactive = mostly above about 10%;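 note: 100% = mean of DMSO negative control wells on the same plate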). The following applies: P. berghei liver stage in HepG2, luciferase luminescence, concentration not given here; parasite load remaining: stronger effect = lower value; viability: measured here: HepG2 viability without parasites.
Test [6] is described as follows: JHH-DIPG-1 glioma cell viability, MIPE5.0 library, CellTiter-Glo luminescence, qHTS (AID 1347067).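 Note: cells exposed to compound for 48 hours before readout.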 The following applies: JHH-DIPG-1 glioma viability, CellTiter-Glo ATP luminescence.
Test [7] is described as follows: sensitizers of A549 cells to miR-34 induction, primary screen, imaging, A549 dox-inducible miR-34, nuclei and caspase counts (AID 1347080;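 active = compounds whose cell count with miR-34 switched on is under 0.7 times the count with it off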). Particulars: A549 miR-34 inducible, Hoechst nuclei count, 48 h.
Test [8] in a line: survival rescue of mitochondrial mutant cells in low glucose, primary screen, MELAS cybrids, Rieske KO mouse fibroblasts, CellTiter-Glo (AID 1508586;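 active = mean z-score across replicates of 1.96 or higher in either the MELAS or the Rieske mutant cell line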;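 note: z relative to plate mean and SD of compound and empty wells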).
Setting [9] is: stronger effect = lower value, cell number ratio, induced over uninduced.
Setting [10] is: measured here: relative caspase fold change +Dox/-Dox.
Setting [11] is: measured here: total cells with miR-34 induction, stronger effect = lower value.
Where [12] appears, read: measured here: total cells without miR-34 induction.
Where [13] appears, read: MELAS cybrid survival, CellTiter-Glo 48 h, stronger effect = higher value.
[14] abbreviates: Rieske KO mouse fibroblast survival, CellTiter-Glo 72 h.

Take `Cc1c(Cl)cccc1S(=O)(=O)Nc1nc(CCN2CCOCC2=O)cs1`: the result in test [1], in test [2] and in test [3] was inactive.

Regarding `CCC(C)C(N)C1=NC(C(=O)N[C@@H](CC(C)C)C(=O)N[C@H](CCC(=O)O)C(=O)N[C@H](C(=O)N[C@H]2CCCCNC(=O)[C@H](CC(N)=O)NC(=O)[C@@H](CC(=O)O)NC(=O)[C@H](Cc3cnc[nH]3)NC(=O)[C@@H](Cc3ccccc3)NC(=O)[C@H]([C@@H](C)CC)NC(=O)[C@@H](CCCN)NC2=O)[C@@H](C)CC)CS1` (some centres undefined) (X2-L[dE]IK[dOrn]I[dF]H[dD]N; lactam 4-C), in test [4], the survival was 9.33 (inactive). Besides, the parasite load remaining in test [5] was 69.3% (inactive). The viability in test [5] is 103%. The compound was classed as inactive in test [1], in test [2], in test [6] and in test [3]. For the same compound, the fold change is 0.898 (inactive) in test [7] (setting [9]) and 1.36 in test [7] (setting [10]). Further, the figures for the cell count in test [7] (setting [11]) and in test [7] (setting [12]) were 9810 and 10900, respectively. In addition, the values for the z-score in test [8] (setting [13]) and in test [8] (setting [14]) were 0.499 (inactive) and -0.0886, respectively.

Consider `Nc1nccc(-c2c(-c3ccc(F)cc3)ncn2C2CCCCC2)n1`, for which the result in test [1], in test [6] and in test [3] was inactive.

Consider `COC(=O)N[C@@H](C)CNc1nccc(-c2cn(C(C)C)nc2-c2cc(Cl)cc(NS(C)(=O)=O)c2F)n1`, for which the call in test [1] and in test [3] was inactive. For the same compound, the half-maximal activity concentration (AC50) in test [2] is 1480 nM (active).

Turning to `CSC[C@H]1CN(Cc2c[nH]c3c(N)ncnc23)C[C@@H]1O`, the compound was classed as inactive in test [1], in test [6] and in test [3].

For the compound `Cc1c(-c2ccc(-c3ccccc3F)cc2)nc2ccc(F)cc2c1C(=O)O`, the call in test [1] and in test [6] was inactive.

`C=CC(=O)Nc1cccc(Sc2nc(Nc3ccc(N4CCN(C)CC4)cc3)ncc2Cl)c1`: the half-maximal activity concentration (AC50) in test [1] is 2090 nM (active); in test [2] it was 1480 nM (active); in test [6], 4170 nM (active). In test [3], the IC50 is 1660 nM (active). In addition, the fold change is 0.881 (inactive) in test [7] (setting [9]) and 1.05 in test [7] (setting [10]). Besides, the cell count in test [7] (setting [11]) was 4990; in test [7] (setting [12]) it was 5660. The z-score in test [8] (setting [13]) was -0.417 (inactive); in test [8] (setting [14]), 0.935.

Take `Cc1ccc(C(=O)Nc2ccc(Oc3cc4cnn(C)c4cc3-c3cn[nH]c3)c(F)c2)c(=O)n1-c1ccc(F)cc1`: in test [2], the AC50 was 4680 nM (active).

For `N#Cc1ccc(Cn2cncc2CN2CCN(c3cccc(Cl)c3)C(=O)C2)cc1`, in test [2], the concentration at half-maximal activity (AC50) was 9340 nM (active).
